# Assay results from PubChem BioAssay (NCATS).
# Inconclusive results are not listed. A call without a number means that no potency is given here. Activity calls are given as the source filed them. Calls follow the shape of the dose curve; as a rule, active = well fitted curve in the direction sought with a large enough effect; inconclusive = small, poorly fitted or top-dose-only effect, or another doubt; inactive = no such curve, though single readings can be large; an effect the other way counts as inactive or inconclusive.
# Key:
# [1] = biological target: Aldehyde dehydrogenase, mitochondrial (Homo sapiens) (UniProt P05091); assay: qHTS for Inhibitors of the Aldehyde Dehydrogenase Family (ALDH2) Primary screen (AID 2061308); also: nearly all actives have a fitted effect of over 55% in size
# [2] = biological target: Retinaldehyde dehydrogenase 3 (Homo sapiens) (UniProt P47895); assay: qHTS for Inhibitors of the Aldehyde Dehydrogenase Family (ALDH1A3) Primary screen (AID 2061315)
SMILES,Potency [1],Potency [2]
O=C(OCC#CCSc1nnc(-c2cccc3ccccc23)o1)c1ccc2ccccc2c1,inactive,inactive
Cc1cccc2oc(NC3=NC(c4[nH]ncc4Cl)C4=C(CCCC4=O)N3)nc12 (stereo unspecified),inactive,inactive
Cc1cc(C)nc(NC(=S)N2CCN(c3nccc4occc34)CC2)c1,inactive,inactive
Cn1c2ccsc2c2ncn(Cc3ccc(F)cc3)c(=O)c21,inactive,inactive
N=c1c2c(ccn1-c1ccccc1)Oc1ccc3ccccc3c1C2c1ccccc1 (stereo unspecified),inactive,inactive
CS(=O)(=O)c1ccc(C(=O)OCC(=O)N2CCN(CCC3CCCCC3)CC2)cc1[N+](=O)[O-],inactive,inactive
COc1ccc(-c2nnc3n2N=C(c2ccccc2OC)CS3)cc1OC,inactive,inactive
CC1=C(C(=O)Nc2ccon2)C(c2ccccc2Br)N=C(Nc2nc3ccccc3o2)N1 (stereo unspecified),inactive,inactive
C=C(C)C(=O)O[C@H]1[C@H]2C(=C)C(=O)O[C@@H]2C[C@@H](C)[C@@H]2O[C@@H]2C(=O)[C@](C)(O)[C@@H]1OC(C)=O,inactive,inactive
C=CCNc1oc(-c2ccc(Cl)cc2)nc1C#N,inactive,inactive
COc1cccc(C(=O)NCCc2nc3ccccc3n2CCOc2ccc(C)cc2)c1,inactive,inactive
c1ccc(OCc2nnc3ccc(-c4ccccc4)nn23)cc1,inactive,inactive
Cc1cc(C)nc(NC(=S)N2CCN(c3ccc(C(F)(F)F)cc3Cl)CC2)c1,inactive,inactive
CN(C)c1oc(-c2cccc3ccccc23)nc1C#N,inactive,inactive
Cc1nc(NCc2ccccc2)c2nc(-c3ccccc3)n(CCN3CCOCC3)c2n1,inactive,inactive
O=C(OCC#CCSc1nnc(-c2cccc3ccccc23)o1)c1ccc(F)nc1,inactive,inactive
Cc1ccc(-c2nn(CC(=O)N(C)C(C)c3ccco3)c(=O)cc2C)cc1 (stereo unspecified),inactive,inactive
COc1ccccc1C(=O)N1CCc2cc(-c3nc(NC(=O)Cc4ccc5c(c4)OCO5)sc3C)ccc21,inactive,inactive
Clc1cccc(-c2ccc3ncnc(NCc4ccc5c(c4)OCO5)c3c2)c1,inactive,inactive
Cc1cc(NS(=O)(=O)c2ccc(NC(=O)Cc3ccccc3)cc2)no1,inactive,inactive
CCOC(=O)C1CCN(C(=O)CNC(=O)Nc2ccccc2Cl)CC1,inactive,inactive

SMILES,Potency [1],Potency [2]
Cc1c(C(=O)NCC2CCCO2)[nH]c2c1C(=O)CC(c1ccco1)C2 (stereo unspecified),inactive,inactive
CN1CCN(Cc2cc(COCc3ccccc3)c3cccnc3c2O)CC1,inactive,inactive
O=c1[nH]c2ccc(S(=O)(=O)N3CCN(S(=O)(=O)c4ccc5c(c4)OCCO5)CC3)cc2[nH]c1=O,inactive,inactive
COC(=O)c1ccc(O)c2ncc(-c3ccc(C(=O)N4CCN(C)CC4)cc3)cc12,inactive,inactive
COCCNc1nc(C)nc2c1nc(-c1ccccc1)n2CC1CCN(C)CC1,inactive,inactive
CC(=O)Nc1cc2c(s1)CNCC2,inactive,inactive
S=C(Nc1ccc(Cl)c(Cl)c1)Nc1nnc(-c2ccncc2)s1,inactive,inactive
CS(=O)(=O)c1ccc(-c2csc(N3CCC(C(N)=O)CC3)n2)cc1,inactive,inactive
Cn1cncc1CNc1ncnc2ccc(-c3ccc4c(c3)OCO4)cc12,inactive,inactive
O=[N+]([O-])c1ccc([S+](=O)([O-])N2CCN([S+](=O)([O-])c3ccc4c(c3)OCCO4)CC2)c([N+](=O)[O-])c1,inactive,inactive
O=C(Cc1ccc(Cl)c(Cl)c1)Nc1ccc([S+](=O)([O-])Nc2ncn[nH]2)cc1,inactive,inactive
Cc1c(Br)cc(F)c([S+](=O)([O-])N2CCN([S+](=O)([O-])c3ccc4c(c3)OCCO4)CC2)c1F,inactive,inactive
Cc1noc(C)c1-c1ccc2ncnc(NCc3ccc(C(F)(F)F)o3)c2c1,inactive,inactive
NC(=O)c1cnc(N[C@@H]2CCCC[C@H]2N)nc1Nc1cccc(-n2nccn2)c1,inactive,inactive
Cc1ccc(S(=O)(=O)Nc2cc3c(cc2C(=O)Nc2nc(-c4ccccc4)cs2)OCO3)cc1,inactive,inactive
O=C(Cc1ccc(Cl)c(Cl)c1)Nc1ccc([S+](=O)([O-])Nc2ccc3[nH]ccc3c2)cc1,inactive,inactive
O=C(O)c1ccc(O)c2ncc(-c3cccc(N4CCOCC4)c3)cc12,inactive,inactive
O=C1CCCC2=C1C(c1ccc(Cl)cc1)N=C(Nc1nc3ccccc3o1)N2 (stereo unspecified),inactive,inactive
CCCCC1CCC(C(=O)Nc2ccc(S(=O)(=O)Nc3cc(C)on3)cc2)CC1 (stereo unspecified),inactive,inactive
O=C(Nc1ccc(-c2ccccc2)nc1)c1cccs1,inactive,inactive
Cc1ccc(N(C)S(=O)(=O)c2ccc3c(c2)CCC(=O)N3)cc1C,inactive,inactive

SMILES,Potency [1],Potency [2]
CC1CCC/C=C/C(=O)c2c(O)cc(O)cc2CC(=O)O1 (stereo unspecified),inactive,inactive
CC(=O)O[C@@]12CO[C@@H]1C[C@H](O)[C@@]1(C)C(=O)[C@H](O)C3=C(C)[C@@H](OC(=O)[C@H](O)[C@@H](NC(=O)OC(C)(C)C)c4ccccc4)C[C@@](O)([C@@H](OC(=O)c4ccccc4)C12)C3(C)C (stereo partly specified),inactive,inactive
COc1ccc(S(=O)(=O)N2CCN(C(=O)C3COc4ccccc4O3)CC2)cc1 (stereo unspecified),inactive,inactive
COc1ccccc1NC(=O)C1=C(C)NC(Nc2nc3ccccc3o2)=NC1c1ccccc1Br (stereo unspecified),inactive,inactive
Oc1cc(Nc2ccncc2)cc2cccnc12,inactive,inactive
Cn1nnnc1Sc1ncnc2scc(-c3ccccc3[N+](=O)[O-])c12,inactive,inactive
Cc1ccc(S(=O)(=O)Nc2cnccc2C(=O)Nc2nc(-c3ccccc3F)cs2)cc1,inactive,inactive
Cc1nc(NCCO)c2nc(-c3ccccc3)n(CC3CCN(C)CC3)c2n1,inactive,inactive
N=c1c2c(ncn1-c1ccccc1)Oc1ccc3ccccc3c1C2c1ccc2c(c1)OCO2 (stereo unspecified),inactive,inactive
CN1CCOc2cc(S(=O)(=O)N3CCN(S(=O)(=O)c4c(F)cccc4F)CC3)cnc21,inactive,inactive
COc1cc2ncnc(Nc3cccc(O)c3)c2cc1OC,inactive,inactive
Cc1ccc(S(=O)(=O)Nc2cnccc2C(=O)Nc2nc(-c3ccc(Cl)cc3)cs2)cc1,inactive,inactive
CCCn1c(C)nc2c(NCCN3CCOCC3)nc(C)nc21,inactive,inactive
O=C(O)CCc1cc(F)c(S(=O)(=O)N2CCN(S(=O)(=O)c3ccc4c(c3)OCCO4)CC2)cc1F,inactive,inactive
CCOC(=O)Nc1sc2c(c1C(N)=O)CCCC2,inactive,inactive
CCCn1c(-c2ccc(F)cc2)nc2c(NCCCCN(CC)CC)nc(C)nc21,inactive,inactive
O=S1(=O)N=C(Oc2ccc(C(F)(F)F)cc2)c2ccccc21,inactive,inactive
CC1=CC(=O)CC(C)(C)C1CCC(C)OC1OC(COC(=O)c2cc(O)c(O)c(O)c2)C(O)C(O)C1O (stereo unspecified),inactive,inactive
Cc1ccccc1C(C(=O)NC1CCCCC1)N(C(=O)Cn1cnc2ccccc21)c1cccc(F)c1 (stereo unspecified),inactive,inactive
CN1CCN(C(=O)[C@H](Cc2ccc(O[S+](=O)([O-])c3cccc4cnccc34)cc2)N[S+](=O)([O-])c2cccc3cnccc23)CC1,inactive,inactive
Cc1ccc(S(=O)(=O)Nc2cnccc2C(=O)Nc2nc(-c3ccc(-c4ccccc4)cc3)cs2)cc1,inactive,inactive

SMILES,Potency [1],Potency [2]
Cc1ccc(C2=NN(CC(=O)N(C)C(C)c3ccco3)C(=O)C2)cc1 (stereo unspecified),inactive,inactive
Cc1nc(NCc2ccccc2)c2nc(-c3ccccc3)n(CCCN(C)C)c2n1,inactive,inactive
COc1cc(F)c(S(=O)(=O)N2CCCN(S(=O)(=O)c3ccc(N)cc3)CC2)c(F)c1,inactive,inactive
COc1cccc(C2C(C#N)=C(NC(=O)CCc3ccccc3)Oc3ccc4ccccc4c32)c1 (stereo unspecified),inactive,inactive
Nc1cccc(S(=O)(=O)N2CCN(S(=O)(=O)c3c(F)cccc3F)CC2)c1,inactive,inactive
CCc1ccc2oc(NC3=NC(c4[nH]ncc4Cl)C4=C(CCCC4=O)N3)nc2c1 (stereo unspecified),inactive,inactive
Cn1c(NC2=NC3(CCCC3)C3=C(CCCC3=O)N2)nc2ccccc21,inactive,inactive
CCOc1ccc(CCNC(=O)C2CCCCC2)cc1OCC,inactive,inactive
CN(Cc1nccs1)S(=O)(=O)c1ccc(Nc2nc(-c3ccccc3)cs2)cc1,inactive,inactive
CCNc1cccc(S(=O)(=O)N2CCCN(S(=O)(=O)c3ccc4c(c3)OCCO4)CC2)c1,inactive,inactive
CC1(C)CC(=O)C2=C(C1)NC(=S)NC2c1cccc(O)c1 (stereo unspecified),inactive,inactive
COc1cc(F)c(S(=O)(=O)N2CCN(S(=O)(=O)c3cccc(NC(C)=O)c3)CC2)c(F)c1,inactive,inactive
O=[S+]([O-])(Nc1ccccc1)c1ccc(NCc2cccc(Cl)c2F)cc1,inactive,inactive
Cc1ccc(S(=O)(=O)Nc2cc(Br)ccc2C(=O)Nc2nc(-c3ccccc3)cs2)cc1,inactive,inactive
O=C1c2ccccc2C(=O)N1c1cccc2ncccc12,inactive,inactive
CC#CC(=O)Nc1ccc2ncnc(Nc3cccc(Br)c3)c2c1,inactive,inactive
O=[S+]([O-])(c1ccc2c(c1)OCCO2)N1CCN([S+](=O)([O-])c2c(O)cc(F)cc2F)CC1,inactive,inactive
CCc1c(C)nc2cc(-c3ccc(OC)c(OC)c3)nn2c1N1CCCC1,inactive,inactive
O=S(=O)(NCc1ccccc1)c1ccc(O)c2ncccc12,inactive,inactive
CCC(C)C(=O)Oc1cc(C)ccc1C1(COC(=O)C(C)C)CO1 (stereo unspecified),inactive,inactive
